Each molecule was assayed against Solute carrier family 2, facilitated glucose transporter member 1 (Homo sapiens) (UniProt P11166) (assay: ST_JUDE_LEISH: Cytotoxicity at 2uM final concentration against transgenic Leishmania Mexicana promastigotes LmGLUT1 that are glucose transport deficient and complemented with the human glucose transporter GLUT1. Activity is measured by DNA content using SYBR green in vitro).
Type: functional

Sequence of Solute carrier family 2, facilitated glucose transporter member 1 (Homo sapiens) (P11166 whole entry): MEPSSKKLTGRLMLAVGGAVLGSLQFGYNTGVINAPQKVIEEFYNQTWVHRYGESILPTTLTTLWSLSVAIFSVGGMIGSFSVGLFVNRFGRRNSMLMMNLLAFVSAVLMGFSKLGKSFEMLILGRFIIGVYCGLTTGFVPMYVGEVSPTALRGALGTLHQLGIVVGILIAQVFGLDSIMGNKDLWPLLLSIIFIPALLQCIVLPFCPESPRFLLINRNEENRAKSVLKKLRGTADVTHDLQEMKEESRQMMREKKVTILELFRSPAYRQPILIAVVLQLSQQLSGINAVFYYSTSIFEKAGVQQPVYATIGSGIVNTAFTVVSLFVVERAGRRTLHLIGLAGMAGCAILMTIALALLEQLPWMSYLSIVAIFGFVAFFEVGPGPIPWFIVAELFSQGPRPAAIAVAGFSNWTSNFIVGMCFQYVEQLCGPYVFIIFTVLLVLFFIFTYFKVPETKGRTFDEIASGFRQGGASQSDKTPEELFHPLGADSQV

Row | SMILES | inhibition [%]
1 | O=C(Nc1ccc(OC2CCN(Cc3ccc(F)cc3)C2)cc1)c1cccs1 (stereo not given) | -3.81
2 | CCN(CCCN1CCCCC1)c1cc(C)nc(Nc2cc(C)ccc2C)n1 | -1.92
3 | Cc1ccc([N+](=O)[O-])cc1NC(=O)N(CC(O)c1ccccc1)C1CCCCC1 (stereo not given) | 1.93
4 | CN1CCN(CCCN(Cc2cccc(-c3ccc(CNC4CCCC4)cc3)c2)C(=O)/C=C/c2ccccc2)CC1 | 6.1
5 | Oc1ccccc1CNCC12CC3CC(CC(C3)C1)C2 | 3.18
6 | CCNC(=O)c1cc(S(=O)(=O)N2CCN(c3ccccn3)CC2)cs1 | 0.14
7 | CCCc1ccc(S(=O)(=O)NC2CCN(c3ccnc(Nc4ccc(OC)cc4)n3)C2)cc1 (stereo not given) | 8.11
8 | COc1ccc2nccc([C@@H](O)CN3CCC(NCc4cc5c(F)ccc(F)c5[nH]4)CC3)c2n1 | 87.9
9 | CC1CCNc2ccc(Cc3cnc(N)nc3N)cc21 (stereo not given) | 2.12
10 | O=C1CCCN1CCCNCc1ccc(-c2ccc(-c3nc4cc(C(F)(F)F)ccc4[nH]3)cc2)cc1 | 3.36
11 | COc1ccc2nccc([C@@H](O)CN3CCC(NC(=O)C(=Cc4ccc(Cl)cc4Cl)c4ccc(-c5ccccc5)cc4)CC3)c2c1 | 6.27
12 | O=S(=O)(Nc1ccc(CCN2CCCCC2CCN2CCCC2)cc1)c1ccc(-c2ccccc2)cc1 (stereo not given) | 9.09
13 | Cc1ccc(Nc2ccnc3ccc(C(F)(F)F)cc23)cc1O | 4.92
14 | Clc1ccc(Nc2nc(NCc3ccccc3)nc(N/N=C/c3ccccn3)n2)cc1 | 83.7
15 | N=C1N=C(N)NC2(CCCCC2)N1OCC1CCCCC1 | -0.96
16 | CN(CCC(CCN1CCC(c2c[nH]c3ccccc23)CC1)c1ccccc1)C(=O)Nc1ccc(Cl)c(Cl)c1 (stereo not given) | 2.82
17 | O=C(c1ccc(Cl)cc1)C1CCN(CCCOc2ccc3c(c2)CCNCC3)CC1 | 1.04
18 | CN1CCN(Cc2ccc(-c3cccc(-c4nc5ccccc5[nH]4)c3)cc2)CC1 | 1.13
19 | O=C(CCn1cncn1)N1CCCC(c2[nH]c3ccccc3c2-c2ccncc2)C1 (stereo not given) | -2.2
20 | CC1=C(C(=O)Nc2cc3cn[nH]c3cc2F)C(c2cccc(O)c2F)CC(=O)N1 (stereo not given) | -2.25

Row | SMILES | inhibition [%]
21 | O=C(Nc1ccc(F)c([N+](=O)[O-])c1)Nc1cc(C(F)(F)F)ccc1Cl | 0.18
22 | Oc1c(C(Nc2nc3ccccc3s2)c2ccccc2)ccc2cccnc12 (stereo not given) | 2.66
23 | Cc1cnc(CN(Cc2ccc(-c3ccc(CNCCc4ccc(S(C)(=O)=O)cc4)cn3)cc2)C(=O)c2nn(-c3ccccc3)nc2C)cn1 | 5.03
24 | Cc1cc(OCCCN2CCCCC2C)ccc1NC(=O)COc1ccc(Cl)cc1C(=O)c1cc(Cl)cc(C#N)c1 (stereo not given) | 74.2
25 | COc1ccc2nc3cc(Cl)ccc3c(NCCCCCCNc3c4ccc(Cl)cc4nc4ccc(OC)cc34)c2c1 | 10.3
26 | O=C(Nc1ccc(OC2CCN(Cc3ccccc3)C2)c(Cl)c1)c1ccsc1 (stereo not given) | 1.05
27 | O=C(Nc1cccc(CN2CCCN(Cc3ccc(O)cc3)CC2)c1)c1ccc(-c2ccccc2)cc1 | 1.14
28 | COc1ccc(Nc2nc(NC3CCN(Cc4ccccc4)CC3)cc(-c3ccncc3)n2)cc1 | -0.03
29 | COc1cc2nc(NCCn3ccnc3C)nc(NCCc3ccccc3)c2cc1OC | 1.91
30 | Cc1cc(=NN=Cc2ccc(Cl)cc2)c2cccc(C)c2[nH]1 | 10.4
31 | O=C1CCCN1CCCNCc1ccc(-c2cccc(-c3nc4ccccc4[nH]3)c2)cc1 | 4.17
32 | CN1CCC(N2CCN(Cc3cccc(-c4cccc(-c5nc6ccccc6[nH]5)c4)c3)CC2)CC1 | -4.87
33 | Cc1noc(C)c1-c1cccc(CNCc2cccc(-c3ccc(-c4nc5ccccc5[nH]4)s3)c2)c1 | 8.57
34 | N#Cc1ccc(CN2CCC(Oc3ccc(NC(=O)c4cccs4)cc3Cl)C2)cc1 (stereo not given) | -0.24
35 | CCN(CC)CCCN(C(=O)Nc1ccc(C#N)cc1)c1nc(-c2ccc(F)cc2)cs1 | -0.54
36 | Cc1ccc(CN2CCN(c3cc4c(cc3Cl)CCN4C(=O)Cc3ccc(NC(=O)c4ccc(C(F)(F)F)cc4)cc3)CC2)cc1 | 6.58
37 | c1ccc(C(c2ccccc2)N2CCC(NCc3ccc(OCCCN4CCCCC4)cc3)CC2)cc1 | 8.52
38 | Brc1ccc(Nc2nc3ccccc3nc2Nc2ccc(Br)cc2)cc1 | 9.39
39 | O=C(Nc1ccc(N2CCCCC2)c(Cl)c1)c1ccc(Br)o1 | 1.4
40 | CN1CCC(NCc2ccc(-c3cnc(NCc4ccccc4)nc3)cc2)CC1 | 1.18

Source: ChEMBL document CHEMBL3433997, “St. Jude Leishmania screening dataset” (2016)
